# Reference: article PMC7862700, “An all-to-all approach to the identification of sequence-specific readers for epigenetic DNA modifications on cytosine”
# How the values were obtained:
# Assay in all cases: DAPPL (digital affinity profiling via proximity ligation, sequencing); 10 mM Tris-HCl pH 7.5, 50 mM NaCl, 1 mM DTT, 4% glycerol, room temperature, 30 min; GST-TFs on glutathione beads, 16-mer random dsDNA library, 0.1% formaldehyde crosslink after washing; high values mean tight binding
# FEV = target: T1, FEV (Homo sapiens, UniProt Q99581 1-238); settings: protein: recombinant; tags: N-terminal GST; dsDNA, one strand shown
# T1 sequence: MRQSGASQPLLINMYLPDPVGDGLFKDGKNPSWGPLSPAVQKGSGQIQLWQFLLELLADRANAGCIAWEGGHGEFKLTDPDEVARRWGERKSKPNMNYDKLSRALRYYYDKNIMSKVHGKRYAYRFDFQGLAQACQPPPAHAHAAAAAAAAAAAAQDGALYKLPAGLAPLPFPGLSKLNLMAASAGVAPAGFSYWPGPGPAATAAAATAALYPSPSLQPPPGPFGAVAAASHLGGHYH
# Procedure, shortened: (§1)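 Binding signal is defined as a hexamer's read frequency for one factor over its frequency for the tag-only sample. To obtain reads, GST-fused human transcription factors were expressed in yeast, captured on glutathione beads, barcoded with DNA and pooled with that sample. Pools met 200 nmole of a 16-mer random double-stranded DNA library in Tris/NaCl/DTT/glycerol buffer for 30 min at room temperature before washing, 0.1% formaldehyde crosslinking, proximity ligation (BsaI/T4 ligase, 1 h, 37 °C), PCR and Illumina NextSeq500 sequencing.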
# ETV5 = ETV5 (Homo sapiens, UniProt P41161 1-510); settings: protein: recombinant; tags: N-terminal GST; dsDNA, one strand shown
# Procedure, shortened: as §1
# HSF1 = HSF1 (Homo sapiens, UniProt Q00613 1-529); settings: protein: recombinant; tags: N-terminal GST; chain copies: 3; dsDNA, one strand shown
# Procedure, shortened: as §1
# SPIC = target: T2, SPIC (Homo sapiens, UniProt Q8N5J4 1-248); settings: protein: recombinant; tags: N-terminal GST; dsDNA, one strand shown
# T2 sequence: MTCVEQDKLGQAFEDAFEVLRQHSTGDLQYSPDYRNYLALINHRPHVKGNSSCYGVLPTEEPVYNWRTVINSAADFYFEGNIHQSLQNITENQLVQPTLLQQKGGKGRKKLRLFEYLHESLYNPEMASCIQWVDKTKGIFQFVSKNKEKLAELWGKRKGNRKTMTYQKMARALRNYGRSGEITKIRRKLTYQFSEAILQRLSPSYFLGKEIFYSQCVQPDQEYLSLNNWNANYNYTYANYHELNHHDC
# Procedure, shortened: as §1
# ELF4 = ELF4 (Homo sapiens, UniProt Q99607 1-663); settings: protein: recombinant; tags: N-terminal GST; dsDNA, one strand shown
# Procedure, shortened: as §1
# ELK4 = target: T3, ELK4 (Homo sapiens, UniProt P28324-2 1-405); settings: protein: recombinant; tags: N-terminal GST; dsDNA, one strand shown
# T3 sequence: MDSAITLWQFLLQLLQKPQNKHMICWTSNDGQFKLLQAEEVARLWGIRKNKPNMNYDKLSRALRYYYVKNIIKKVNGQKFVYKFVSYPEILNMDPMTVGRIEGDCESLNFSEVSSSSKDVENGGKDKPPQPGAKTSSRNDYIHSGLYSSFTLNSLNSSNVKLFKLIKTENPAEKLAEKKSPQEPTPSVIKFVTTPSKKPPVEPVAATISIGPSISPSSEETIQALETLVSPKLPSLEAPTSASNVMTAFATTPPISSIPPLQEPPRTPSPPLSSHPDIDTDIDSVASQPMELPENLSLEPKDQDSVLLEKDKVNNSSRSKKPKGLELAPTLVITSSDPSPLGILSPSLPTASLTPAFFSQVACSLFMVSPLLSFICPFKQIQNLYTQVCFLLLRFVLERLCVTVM
# Procedure, shortened: as §1
# ETV2 = target: T4, ETV2 (Homo sapiens, UniProt O00321 1-342); settings: protein: recombinant; tags: N-terminal GST; dsDNA, one strand shown
# T4 sequence: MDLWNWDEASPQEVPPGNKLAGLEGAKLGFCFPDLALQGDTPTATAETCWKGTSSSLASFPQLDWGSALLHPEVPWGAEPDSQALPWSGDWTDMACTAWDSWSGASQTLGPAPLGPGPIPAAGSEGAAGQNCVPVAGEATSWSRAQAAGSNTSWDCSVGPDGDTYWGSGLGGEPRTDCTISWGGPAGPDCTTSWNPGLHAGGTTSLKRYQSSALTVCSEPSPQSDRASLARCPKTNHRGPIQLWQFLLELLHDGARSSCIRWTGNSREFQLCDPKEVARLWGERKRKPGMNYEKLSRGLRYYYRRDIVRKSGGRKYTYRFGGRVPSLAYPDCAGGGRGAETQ
# Procedure, shortened: as §1
# ELF3 = target: T5, ELF3 (Homo sapiens, UniProt P78545 1-371); settings: protein: recombinant; tags: N-terminal GST; dsDNA, one strand shown
# T5 sequence: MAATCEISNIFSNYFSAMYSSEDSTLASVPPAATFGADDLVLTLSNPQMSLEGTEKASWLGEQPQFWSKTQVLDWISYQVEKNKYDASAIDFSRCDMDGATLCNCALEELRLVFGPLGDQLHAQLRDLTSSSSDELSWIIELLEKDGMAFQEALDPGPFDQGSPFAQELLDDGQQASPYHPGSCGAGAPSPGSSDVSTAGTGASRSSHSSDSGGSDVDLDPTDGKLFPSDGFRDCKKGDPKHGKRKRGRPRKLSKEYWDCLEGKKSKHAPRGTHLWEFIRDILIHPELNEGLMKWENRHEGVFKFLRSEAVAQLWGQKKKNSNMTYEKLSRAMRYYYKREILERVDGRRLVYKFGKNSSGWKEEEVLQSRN
# Procedure, shortened: as §1
# CRX = CRX (Homo sapiens, UniProt O43186 1-299); settings: protein: recombinant; tags: N-terminal GST; dsDNA, one strand shown
# Procedure, shortened: as §1
# ETV1 = ETV1 (Homo sapiens, UniProt P50549 1-477); settings: protein: recombinant; tags: N-terminal GST; dsDNA, one strand shown
# Procedure, shortened: as §1
# Chain of HSF1 (Q00613 whole entry): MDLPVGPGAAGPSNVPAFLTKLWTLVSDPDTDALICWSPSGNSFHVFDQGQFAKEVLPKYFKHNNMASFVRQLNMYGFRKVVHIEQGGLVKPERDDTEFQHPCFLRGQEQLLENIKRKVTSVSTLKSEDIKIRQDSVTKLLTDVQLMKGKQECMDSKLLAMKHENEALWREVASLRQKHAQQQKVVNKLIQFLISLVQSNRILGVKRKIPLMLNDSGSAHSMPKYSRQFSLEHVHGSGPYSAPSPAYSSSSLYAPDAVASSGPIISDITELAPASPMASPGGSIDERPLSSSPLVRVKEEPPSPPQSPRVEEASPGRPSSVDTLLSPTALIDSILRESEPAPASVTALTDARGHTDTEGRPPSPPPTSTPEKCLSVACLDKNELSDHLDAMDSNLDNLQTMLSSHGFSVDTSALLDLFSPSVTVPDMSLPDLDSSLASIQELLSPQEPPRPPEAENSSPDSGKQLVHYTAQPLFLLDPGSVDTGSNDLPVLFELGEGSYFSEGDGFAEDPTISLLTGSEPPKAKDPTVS
# Chain of ETV1 (P50549 whole entry): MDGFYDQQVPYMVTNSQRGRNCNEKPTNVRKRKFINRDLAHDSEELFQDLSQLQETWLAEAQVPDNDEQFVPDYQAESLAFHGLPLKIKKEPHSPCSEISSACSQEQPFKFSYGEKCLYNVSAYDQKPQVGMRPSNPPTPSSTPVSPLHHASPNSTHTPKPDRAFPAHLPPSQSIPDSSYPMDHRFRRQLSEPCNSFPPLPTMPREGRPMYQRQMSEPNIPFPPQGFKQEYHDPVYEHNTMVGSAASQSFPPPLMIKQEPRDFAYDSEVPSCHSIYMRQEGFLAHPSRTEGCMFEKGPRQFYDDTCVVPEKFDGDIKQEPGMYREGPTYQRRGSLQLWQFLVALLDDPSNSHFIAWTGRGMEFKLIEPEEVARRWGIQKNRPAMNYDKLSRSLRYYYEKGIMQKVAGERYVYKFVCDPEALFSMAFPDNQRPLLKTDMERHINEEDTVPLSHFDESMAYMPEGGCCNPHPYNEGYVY
# Chain of ELF4 (Q99607 whole entry): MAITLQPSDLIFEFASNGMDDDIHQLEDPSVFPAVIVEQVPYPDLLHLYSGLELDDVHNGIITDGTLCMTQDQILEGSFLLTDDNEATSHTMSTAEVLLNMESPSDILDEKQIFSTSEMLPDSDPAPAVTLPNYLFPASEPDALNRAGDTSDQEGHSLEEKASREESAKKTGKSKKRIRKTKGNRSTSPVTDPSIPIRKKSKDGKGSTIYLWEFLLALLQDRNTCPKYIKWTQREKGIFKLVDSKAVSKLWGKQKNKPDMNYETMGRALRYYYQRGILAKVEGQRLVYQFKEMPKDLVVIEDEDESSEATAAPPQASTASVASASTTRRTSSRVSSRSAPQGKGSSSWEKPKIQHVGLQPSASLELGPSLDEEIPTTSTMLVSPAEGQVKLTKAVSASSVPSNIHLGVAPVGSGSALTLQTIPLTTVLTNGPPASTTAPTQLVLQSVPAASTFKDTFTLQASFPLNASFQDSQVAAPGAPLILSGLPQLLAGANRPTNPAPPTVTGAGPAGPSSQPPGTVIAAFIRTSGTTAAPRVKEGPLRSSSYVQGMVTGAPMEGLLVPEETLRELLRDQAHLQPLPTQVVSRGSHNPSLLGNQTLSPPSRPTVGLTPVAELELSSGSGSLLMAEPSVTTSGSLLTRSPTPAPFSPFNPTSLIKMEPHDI
# Chain of CRX (O43186 whole entry): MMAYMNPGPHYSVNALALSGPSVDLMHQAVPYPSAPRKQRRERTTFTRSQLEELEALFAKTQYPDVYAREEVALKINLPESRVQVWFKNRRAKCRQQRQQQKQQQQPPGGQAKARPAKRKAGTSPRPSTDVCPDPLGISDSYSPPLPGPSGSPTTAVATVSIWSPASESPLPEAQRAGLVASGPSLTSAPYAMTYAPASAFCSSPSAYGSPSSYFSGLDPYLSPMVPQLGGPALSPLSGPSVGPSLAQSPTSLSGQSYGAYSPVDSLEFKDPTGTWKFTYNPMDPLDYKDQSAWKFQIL
# Chain of ETV5 (P41161 whole entry): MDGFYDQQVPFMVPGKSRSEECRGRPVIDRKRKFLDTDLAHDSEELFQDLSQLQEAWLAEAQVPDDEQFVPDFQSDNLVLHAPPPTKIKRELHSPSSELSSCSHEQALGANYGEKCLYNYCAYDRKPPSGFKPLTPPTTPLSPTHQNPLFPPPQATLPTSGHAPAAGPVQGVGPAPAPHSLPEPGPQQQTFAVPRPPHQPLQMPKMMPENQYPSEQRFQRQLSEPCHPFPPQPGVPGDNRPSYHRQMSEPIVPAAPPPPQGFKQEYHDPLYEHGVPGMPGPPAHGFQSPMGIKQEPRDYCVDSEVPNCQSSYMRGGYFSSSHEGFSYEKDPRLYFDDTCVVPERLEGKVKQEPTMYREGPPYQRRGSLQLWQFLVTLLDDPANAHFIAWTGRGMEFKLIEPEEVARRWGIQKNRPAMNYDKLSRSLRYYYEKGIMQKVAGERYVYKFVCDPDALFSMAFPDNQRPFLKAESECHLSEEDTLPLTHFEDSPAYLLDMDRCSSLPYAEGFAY
sequence,measurement,setting,value
AATTTA,binding signal,FEV,"1.16 fold enrichment (6-mer frequency, TF over GST control)"
same,binding signal,ETV5,"1.27 fold enrichment (6-mer frequency, TF over GST control)"
same,binding signal,HSF1,"1.44 fold enrichment (6-mer frequency, TF over GST control)"
same,binding signal,SPIC,"1.21 fold enrichment (6-mer frequency, TF over GST control)"
same,binding signal,ELF4,"1.21 fold enrichment (6-mer frequency, TF over GST control)"
same,binding signal,ELK4,"1.22 fold enrichment (6-mer frequency, TF over GST control)"
same,binding signal,ETV2,"1.13 fold enrichment (6-mer frequency, TF over GST control)"
same,binding signal,ELF3,"1.36 fold enrichment (6-mer frequency, TF over GST control)"
same,binding signal,CRX,"1.59 fold enrichment (6-mer frequency, TF over GST control)"
same,binding signal,ETV1,"1.22 fold enrichment (6-mer frequency, TF over GST control)"
